# Source: PubChem BioAssay AID940 (Emory University Molecular Libraries Screening Center, 2007)
# Values joined by “and” are separate entries in the source; they are usually repeats but may differ in a detail not shown here. Identical values can stand only once. About 2,200 (0.85%) of roughly 260,000 compounds were called active.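 How the source made its calls: active means compounds whose cAMP rise, as percent of the full-agonist control response, exceeds 60; inactive means the rest.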 The sample as a whole holds a higher share of actives than the screen did. The source holds several records for some structures; these can differ, active in one and inactive in another.
# Target: Prostaglandin E2 receptor EP2 subtype (Homo sapiens) (UniProt P43116)
# Test: EP2 receptor modulators, cAMP readout, primary screen, cell-based, HTRF cAMP, PGE2 stimulation (AID 940);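 further: rat C6 glioma line stably carrying human EP2 under a CMV promoter; the protocol text gives 20 µM as final concentration; 100% = response of wells given 1 µM PGE2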
# Details: EP2-expressing cells, cAMP HTRF FRET, PGE2 co-stimulation; at 25 µM; stronger effect = higher value
# Prostaglandin E2 receptor EP2 subtype (Homo sapiens), sequence (P43116 whole entry, looked up): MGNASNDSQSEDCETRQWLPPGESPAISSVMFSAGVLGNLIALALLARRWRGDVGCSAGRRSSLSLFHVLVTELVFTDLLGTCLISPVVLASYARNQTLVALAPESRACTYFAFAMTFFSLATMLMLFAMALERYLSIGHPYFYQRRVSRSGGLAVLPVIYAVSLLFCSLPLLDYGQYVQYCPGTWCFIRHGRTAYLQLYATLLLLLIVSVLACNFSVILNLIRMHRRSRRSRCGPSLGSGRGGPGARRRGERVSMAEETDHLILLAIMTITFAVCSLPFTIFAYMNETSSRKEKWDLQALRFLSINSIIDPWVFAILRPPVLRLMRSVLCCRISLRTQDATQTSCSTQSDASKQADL
row,Compound,induction
1,O=C(CN1C2CCC1CC(O)(c1ccccn1)C2)N1c2ccccc2Sc2ccccc21 (stereo not given),8.29% (inactive)
2,C[N+]1(C)CCOC(O)(c2ccc(-c3ccc(C4(O)C[N+](C)(C)CCO4)cc3)cc2)C1 (stereo not given),27.6% (inactive) and 76.2% (active)
3,OC12CCCCC1CN(Cc1ccnc3ccccc13)CC2 (stereo not given),-29.6% (inactive)
4,C=CCc1cc(CN2C3CCC2CC(O)(c2nccn2C)C3)cc(OCC)c1O (stereo not given),-31.8% (inactive)
5,O=C1CCCN1C(=O)c1cc(Cl)cc(Cl)c1,-0.43% (inactive)
6,O=C(CN1C2CCC1CC(O)(c1ccco1)C2)NCc1ccccc1 (stereo not given),-18.4% (inactive)
7,N#CC1=C(N)Oc2c(c(=O)oc3ccccc23)C1c1cc2c(cc1Cl)OCO2 (stereo not given),0.48% (inactive)
8,CC(c1ccccc1)(c1ccccc1)c1ccncc1,61.2% (active)
9,Cc1cccc2cc(CN(Cc3ccco3)C3(c4nnnn4C4CCCC4)CCCCC3)c(=O)[nH]c12,24.8% (inactive)
10,COc1ccccc1/C=C/CN1C2CCC1CC(O)(c1ccccc1F)C2 (stereo not given),-60.2% (inactive)
